Source: the supplement of paper PMC10849652
About 8,800 targets were measured; listed, in parts, are those with a hit and a random draw of the rest. About 0.5% of all pairs of compound and target were hits. Values without a mark were called inactive.

Tests used:
Assay in all cases: log2 fold change, soluble protein after heating vs DMSO (PISA); higher = thermal stabilisation; K562 lysate, 10 uM; active = over 0.2 and 3.5 SD of the protein, either way, in both replicates (recomputed)
vemurafenib = compound: CCCS(=O)(=O)Nc1ccc(F)c(C(=O)c2c[nH]c3ncc(-c4ccc(Cl)cc4)cc23)c1F [vemurafenib]
In short: (§1)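 A 30 min treatment with 10 μM compound was applied to crude K562 extract at 1 mg/mL protein in PBS pH 7.4 with 1 mM MgCl2. Heating for 3 min spanned 48°C-58°C, after which aliquots were pooled, adjusted to 0.5% NP-40 at 4°C and spun at 21,000xg for 90 min. TMTpro 16plex LC-MS/MS of the supernatant, with channel sums equalised, gave values recorded as log-two fold change in thermal stability against solvent controls, from duplicates.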

[1] = compound: CCCS(=O)(=O)Nc1ccc(F)c(C(=O)c2c[nH]c3ncc(Cl)cc23)c1F
In short: as §1

[2] = compound: CC[C@@H]1C(=O)N(C)c2cnc(Nc3ccc(C(=O)NC4CCN(C)CC4)cc3OC)nc2N1C1CCCC1
In short: as §1

volasertib = compound: CC[C@@H]1C(=O)N(C)c2cnc(Nc3ccc(C(=O)N[C@H]4CC[C@H](N5CCN(CC6CC6)CC5)CC4)cc3OC)nc2N1C(C)C [volasertib]
In short: as §1

[3] = compound: CCn1c(C(=O)N(C2CC2)C2CC2)cc2c3c(ncn3C)c(Nc3cc(C)n(C)n3)nc21
In short: as §1

[4] = compound: CCn1cc(-c2ccnc3[nH]c(-c4cccc(CN(C)C)c4)cc23)c(-c2ccc(NC(=O)N(C)C)cc2)n1
In short: as §1

[5] = compound: CN1CCC(CNc2ccc3ncc(-c4cccc(OC(F)(F)F)c4)n3n2)CC1
In short: as §1

saracatinib = compound: CN1CCN(CCOc2cc(OC3CCOCC3)c3c(Nc4c(Cl)ccc5c4OCO5)ncnc3c2)CC1 [saracatinib]
In short: as §1

sotrastaurin = compound: CN1CCN(c2nc(C3=C(c4c[nH]c5ccccc45)C(=O)NC3=O)c3ccccc3n2)CC1 [sotrastaurin]
In short: as §1

alvocidib = compound: CN1CC[C@H](c2c(O)cc(O)c3c(=O)cc(-c4ccccc4Cl)oc23)[C@H](O)C1 [alvocidib]
In short: as §1

Tubastatin A = compound: CN1CCc2c(c3ccccc3n2Cc2ccc(C(=O)NO)cc2)C1 [Tubastatin A]
In short: as §1

[6] = compound: CNC(=O)C1=CC=CC=C1NC2=NC(=NC=C2Cl)NC3=C(C=C(C=C3)N4CCOCC4)OC
In short: as §1

defactinib = compound: CNC(=O)c1ccc(Nc2ncc(C(F)(F)F)c(NCc3nccnc3N(C)S(C)(=O)=O)n2)cc1 [defactinib]
In short: as §1

[7] = compound: CNc1nc(-c2ccc3c(N)n[nH]c3c2)cc(N2C[C@@H](C(=O)NC3CCCCC3)CC[C@H]2C)n1
In short: as §1

encorafenib = compound: COC(=O)N[C@@H](C)CNc1nccc(-c2cn(C(C)C)nc2-c2cc(Cl)cc(NS(C)(=O)=O)c2F)n1 [encorafenib]
In short: as §1

[8] = compound: COC(=O)[C@H](CCSC)NC(=O)C1=C(C=C(C=C1)NC[C@H](CS)N)C2=CC=CC=C2
In short: as §1

alisertib = compound: COc1cc(Nc2ncc3c(n2)-c2ccc(Cl)cc2C(c2c(F)cccc2OC)=NC3)ccc1C(=O)O [alisertib]
In short: as §1

[9] = compound: COc1cc2nc(-c3cc(F)ccc3O)nc(N[C@@H]3CNC[C@H]3C(C)(C)O)c2cc1OC
In short: as §1

gefitinib = compound: COc1cc2ncnc(Nc3ccc(F)c(Cl)c3)c2cc1OCCCN1CCOCC1 [gefitinib]
In short: as §1

barasertib = compound: CCN(CCCOc1ccc2c(Nc3cc(CC(=O)Nc4cccc(F)c4)[nH]n3)ncnc2c1)CCOP(=O)(O)O [barasertib]
In short: as §1

Sequence of UniProt Q6ZPD9 (Q6ZPD9 whole entry, looked up): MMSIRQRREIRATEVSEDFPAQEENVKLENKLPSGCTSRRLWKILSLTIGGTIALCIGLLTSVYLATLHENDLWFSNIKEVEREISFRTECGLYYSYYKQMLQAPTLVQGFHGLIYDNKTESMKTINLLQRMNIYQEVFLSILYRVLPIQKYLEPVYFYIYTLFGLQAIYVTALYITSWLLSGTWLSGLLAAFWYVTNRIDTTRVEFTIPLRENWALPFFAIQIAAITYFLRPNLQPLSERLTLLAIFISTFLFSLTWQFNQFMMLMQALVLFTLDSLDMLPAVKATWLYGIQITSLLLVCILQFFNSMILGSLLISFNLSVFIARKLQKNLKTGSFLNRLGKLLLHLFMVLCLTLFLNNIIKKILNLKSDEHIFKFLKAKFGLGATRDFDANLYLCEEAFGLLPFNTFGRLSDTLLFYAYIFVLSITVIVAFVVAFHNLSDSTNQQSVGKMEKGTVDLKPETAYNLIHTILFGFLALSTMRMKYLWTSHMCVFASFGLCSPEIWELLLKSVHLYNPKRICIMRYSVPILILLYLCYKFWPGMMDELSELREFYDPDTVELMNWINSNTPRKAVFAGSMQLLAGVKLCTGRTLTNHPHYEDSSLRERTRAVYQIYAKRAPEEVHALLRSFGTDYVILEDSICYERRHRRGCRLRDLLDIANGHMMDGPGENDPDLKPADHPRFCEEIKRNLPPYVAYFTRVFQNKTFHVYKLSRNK
Sequence of UniProt Q9BW66 (Q9BW66 whole entry, looked up): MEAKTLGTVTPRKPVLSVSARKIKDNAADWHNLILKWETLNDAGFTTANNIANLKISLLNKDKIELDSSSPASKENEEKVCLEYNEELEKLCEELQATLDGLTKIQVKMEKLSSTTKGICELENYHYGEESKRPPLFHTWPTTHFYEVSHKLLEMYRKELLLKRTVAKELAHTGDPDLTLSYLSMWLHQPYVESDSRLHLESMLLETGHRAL
Sequence of UniProt Q9NQI0 (Q9NQI0 whole entry, looked up): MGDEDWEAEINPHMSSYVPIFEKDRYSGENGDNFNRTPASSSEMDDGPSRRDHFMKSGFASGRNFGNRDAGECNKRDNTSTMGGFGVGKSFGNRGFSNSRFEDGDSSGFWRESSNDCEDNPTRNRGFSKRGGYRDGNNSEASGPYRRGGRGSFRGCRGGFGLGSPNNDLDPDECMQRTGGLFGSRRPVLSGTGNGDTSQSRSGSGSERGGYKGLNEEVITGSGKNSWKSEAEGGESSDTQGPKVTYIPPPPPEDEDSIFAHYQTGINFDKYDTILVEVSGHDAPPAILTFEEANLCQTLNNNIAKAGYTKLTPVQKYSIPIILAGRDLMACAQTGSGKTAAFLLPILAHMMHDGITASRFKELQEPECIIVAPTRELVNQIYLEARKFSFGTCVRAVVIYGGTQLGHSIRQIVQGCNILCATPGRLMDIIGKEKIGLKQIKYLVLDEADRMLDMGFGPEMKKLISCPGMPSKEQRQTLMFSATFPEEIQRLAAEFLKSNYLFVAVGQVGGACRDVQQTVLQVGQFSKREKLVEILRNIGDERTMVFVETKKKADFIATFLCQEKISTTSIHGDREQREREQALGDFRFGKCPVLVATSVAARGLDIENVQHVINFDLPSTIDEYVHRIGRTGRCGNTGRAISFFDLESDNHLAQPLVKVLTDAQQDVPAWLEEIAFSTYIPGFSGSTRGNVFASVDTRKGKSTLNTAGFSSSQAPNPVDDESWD
Sequence of UniProt Q8IWV2 (Q8IWV2 whole entry, looked up): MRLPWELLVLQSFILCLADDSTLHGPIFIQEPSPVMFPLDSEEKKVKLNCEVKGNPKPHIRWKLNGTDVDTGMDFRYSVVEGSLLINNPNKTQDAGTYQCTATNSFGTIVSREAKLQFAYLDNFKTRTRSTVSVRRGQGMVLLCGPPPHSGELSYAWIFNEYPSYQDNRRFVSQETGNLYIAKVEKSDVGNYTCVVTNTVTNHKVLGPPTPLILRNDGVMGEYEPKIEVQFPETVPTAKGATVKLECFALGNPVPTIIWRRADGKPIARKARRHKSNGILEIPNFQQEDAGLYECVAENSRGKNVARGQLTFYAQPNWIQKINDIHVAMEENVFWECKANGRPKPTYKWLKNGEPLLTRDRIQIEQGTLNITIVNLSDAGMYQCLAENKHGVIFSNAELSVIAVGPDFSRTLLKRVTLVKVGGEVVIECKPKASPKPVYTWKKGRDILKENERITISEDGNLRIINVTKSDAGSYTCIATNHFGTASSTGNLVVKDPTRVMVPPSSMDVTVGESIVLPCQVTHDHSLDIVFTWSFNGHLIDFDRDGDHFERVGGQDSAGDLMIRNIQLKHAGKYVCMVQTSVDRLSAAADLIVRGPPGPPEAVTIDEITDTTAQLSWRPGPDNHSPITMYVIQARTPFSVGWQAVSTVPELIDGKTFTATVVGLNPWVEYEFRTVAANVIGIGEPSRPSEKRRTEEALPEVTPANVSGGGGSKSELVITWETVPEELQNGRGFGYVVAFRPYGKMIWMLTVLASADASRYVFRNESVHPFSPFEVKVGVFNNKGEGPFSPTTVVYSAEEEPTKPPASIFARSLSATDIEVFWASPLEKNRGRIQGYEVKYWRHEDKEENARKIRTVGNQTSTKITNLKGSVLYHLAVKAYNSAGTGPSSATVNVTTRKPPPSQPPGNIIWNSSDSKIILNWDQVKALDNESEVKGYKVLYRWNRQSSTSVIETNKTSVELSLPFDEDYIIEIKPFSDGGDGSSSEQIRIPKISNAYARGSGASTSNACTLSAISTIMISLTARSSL
Sequence of UniProt Q99704 (Q99704 whole entry, looked up): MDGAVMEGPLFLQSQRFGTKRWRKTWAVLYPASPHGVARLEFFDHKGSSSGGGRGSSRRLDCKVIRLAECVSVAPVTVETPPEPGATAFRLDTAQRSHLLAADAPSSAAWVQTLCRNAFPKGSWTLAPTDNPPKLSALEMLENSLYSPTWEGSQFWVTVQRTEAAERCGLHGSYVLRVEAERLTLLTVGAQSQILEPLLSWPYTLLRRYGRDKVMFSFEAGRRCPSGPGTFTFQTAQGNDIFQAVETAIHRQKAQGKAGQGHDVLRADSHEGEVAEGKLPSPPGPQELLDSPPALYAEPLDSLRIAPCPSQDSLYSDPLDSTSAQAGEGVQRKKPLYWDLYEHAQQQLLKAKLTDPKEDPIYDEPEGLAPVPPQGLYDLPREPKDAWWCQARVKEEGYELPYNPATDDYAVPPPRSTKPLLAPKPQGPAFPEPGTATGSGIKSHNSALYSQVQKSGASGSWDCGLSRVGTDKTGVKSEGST
Sequence of UniProt Q6P3W2 (Q6P3W2 whole entry, looked up): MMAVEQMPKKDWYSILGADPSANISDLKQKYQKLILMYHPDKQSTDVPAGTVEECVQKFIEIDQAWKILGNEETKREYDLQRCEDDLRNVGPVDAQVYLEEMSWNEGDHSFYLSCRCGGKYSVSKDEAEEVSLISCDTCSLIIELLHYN
Sequence of UniProt P24311 (P24311 whole entry, looked up): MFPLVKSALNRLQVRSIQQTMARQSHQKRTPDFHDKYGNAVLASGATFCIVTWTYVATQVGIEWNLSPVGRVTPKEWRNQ
Sequence of UniProt Q9H3Z4 (Q9H3Z4 whole entry, looked up): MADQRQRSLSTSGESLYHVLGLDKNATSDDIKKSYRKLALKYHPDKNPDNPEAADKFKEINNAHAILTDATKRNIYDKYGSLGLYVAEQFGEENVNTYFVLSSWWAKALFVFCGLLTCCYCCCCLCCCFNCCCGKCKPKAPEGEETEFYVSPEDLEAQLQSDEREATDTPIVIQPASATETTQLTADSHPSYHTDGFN

Target	log2 fold change (vemurafenib)	log2 fold change [1]	log2 fold change [2]	log2 fold change (volasertib)	log2 fold change [3]	log2 fold change [4]	log2 fold change [5]	log2 fold change (saracatinib)	log2 fold change (sotrastaurin)	log2 fold change (alvocidib)	log2 fold change (Tubastatin A)	log2 fold change [6]	log2 fold change (defactinib)	log2 fold change [7]	log2 fold change (encorafenib)	log2 fold change [8]	log2 fold change (alisertib)	log2 fold change [9]	log2 fold change (gefitinib)	log2 fold change (barasertib)
DNAJC24 (UniProt Q6P3W2)	0.141	-0.038	0.017	0.027	0.002	0.196	-0.309 (active)	-0.013	-0.032	0.079	0.001	-0.017	0.009	-0.088	0.037	-0.027	-0.017	-0.006	-0.038	
DOK1 (UniProt Q99704)	0.028	0.061	-0.113	-0.026	0.021	-0.055	0.101	0.024	0.029	-0.02	-0.135	0.059	0.059	-0.005	-0.007	0.044	0.082	0.071	-0.102	-0.027
CNTN4 (UniProt Q8IWV2)	0.237	0.12	0.295	0.024	-0.326	-0.474	0.128		-0.076	-0.148	0.185	0.021	-0.104		-0.193	0.124	-0.074	0.03	-0.022	0.03
CINP isoform 3 (UniProt Q9BW66)	-0.071	0.01	0.098	-0.05	-0.033	-0.331	0.189	0.047	0.014	-0.056	-0.107		-0.056	0.028	0.003	0.062	0	0.064	-0.24	0.052
COX7B (UniProt P24311)	0.014	-0.047	-0.01	0.004	-0.051	0.047	-0.013	-0.062	-0.028	0.013	0.02	0.112	0.042	-0.014	-0.022	0.315 (active)	0.028	0.018	-0.139	
DPY19L3 (UniProt Q6ZPD9)	0.258	0.05	0.043	-0.007					0.051			-0.105	-0.039		0	-0.096		-0.042		0.071
DDX4 (UniProt Q9NQI0)	-0.044	-0.015	-0.071	-0.021	0.015	-0.167	0	-0.027		-0.234	-0.173	-0.05	-0.058	-0.116	-0.047	-0.02	0.032	-0.007	0.021	0.069
DNAJC5 (UniProt Q9H3Z4)	0.001	-0.02	-0.031	0.012	0.015	-0.476 (active)	0.243	0.01	0.041	-0.216	0.062	0.019	0.011	0.054	0.016	-0.057	-0.119	0.019	-0.039	0.008
